This is an account of results in PubChem BioAssay (Tox21).

The nature of test [1]: qHTS assay to identify small molecule agonists of the constitutive androstane receptor (CAR) signaling pathway - cell viability counter screen (AID 1224836). For viability change, negative = cytotoxic: % is set by controls: 0 for no effect and ±100 for the full control effect. Note: nearly all actives have a fitted effect of over 45% in size. Note: potency is the fitted concentration of half-maximal effect. In outline: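 Viability read-out: CellTiter-Fluor fluorescence after 23 h compound exposure at 37 C/5% CO2 in double-stable HepG2-CYP2B6-hCAR cells, with PK11195 present at 0.75 uM final; compounds tested in 15-point titration.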

The nature of test [2]: qHTS assay to identify small molecule antagonists of the constitutive androstane receptor (CAR) signaling pathway - cell viability counter screen (AID 1224837). For activity change, negative = cytotoxicity: % is set by controls: 0 for no effect and ±100 for the full control effect. Note: nearly all actives have a fitted effect of over 45% in size. Note: potency is the fitted concentration of half-maximal effect. The method, boiled down: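 Using CellTiter-Fluor, viability is scored in HepG2 cells stably carrying hCAR and a 2.2kb CYP2B6 reporter after 23 hr compound exposure across 15 concentrations, with CITCO present at 50 nM.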
(In general: In qHTS, concentration-response curves come from the screen itself.)

Test [3] has as its target Nuclear receptor subfamily 1 group I member 3 (Homo sapiens) (UniProt Q14994). The test can be described thus: qHTS assay to identify small molecule antagonists of the constitutive androstane receptor (CAR) signaling pathway (AID 1224838).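 Note: HepG2 cells stably expressing hCAR with CYP2B6 luciferase reporter stimulated by CITCO; nearly all actives have a fitted effect of over 40% in size.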 Note: potency is the fitted concentration of half-maximal effect. The method, boiled down:
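Reporter luminescence was quantified after 24 h exposure of hCAR/CYP2B6-2.2kb double-stable HepG2 cells to compounds at 15 concentrations in the presence of 50 nM CITCO final.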

Test [4] has the same target. The test can be described thus: qHTS assay to identify small molecule agonists of the constitutive androstane receptor (CAR) signaling pathway (AID 1224839). Note: % is set by controls: 0 for no effect and ±100 for the full control effect; nearly all actives have a fitted effect of over 15% in size. In outline: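 Luminescence read-out (ONE-Glo, 30 min, room temperature) from double-stable HepG2-CYP2B6-hCAR cells exposed 24 h to 15-point compound series in presence of 0.75 uM PK11195 final.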
The nature of test [5]: qHTS assay to identify small molecule antagonists of the estrogen related receptor signaling pathway with the pleiotropic PPARgamma coactivator (PGC) from Tox21 10K library - cell viability counter screen (AID 1224840; active = well fitted cell-killing curve with a large enough effect in the repeat runs, not every such curve was filed as active; note: nearly all actives have a fitted effect of over 40% in size; note: potency is the fitted concentration of half-maximal effect). In outline:
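Here the PGC/ERR cells serve as a cytotoxicity control: they are exposed to compounds for 17.5 hours at 37 C, and live-cell signal is quantified using CellTiter-Fluor fluorescence.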

In test [6] the target is Thyrotropin receptor (Homo sapiens) (UniProt P16473). The test can be described thus: qHTS assay to identify small molecule agonists of the thyroid stimulating hormone receptor (TSHR) signaling pathway (AID 1224843; calls by dose curve; note: % is set by controls: 0 for no effect and ±100 for the full control effect; nearly all actives have a fitted effect of over 45% in size). The method, boiled down: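 Steps: seed 800 TSHR-HEK293 cells per well; add test compound and hold 30 min at ambient temperature; dispense cAMP-d2 then anti-cAMP cryptate; incubate 1 h at ambient; measure fluorescence intensity.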

The nature of test [7]: qHTS assay to identify small molecule agonists of the hypoxia (HIF-1) signaling pathway - cell viability counter screen (AID 1224844; calls by dose curve; note: nearly all actives have a fitted effect of over 50% in size; note: potency is the fitted concentration of half-maximal effect). The method, boiled down:
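Multiplexed with the HRE beta-lactamase assay, this viability read used CellTiter-Glo luminescence (30 min, RT) on HRE-bla ME-180 cells treated 17 hrs with compounds in 0.5% dialyzed FBS medium.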

Test [8] can be described thus: qHTS assay to identify small molecule agonists of H2AX (AID 1224845; active = well fitted activation curve with a large enough effect in the signal ratio in the repeat runs, not every such curve was filed as active; the % refers to the signal ratio; note: % is set by controls: 0 for no effect and ±100 for the full control effect). In outline:
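Wild-type CHO-K1 cells, plated overnight, exposed 3hr at 37C to 15 concentrations (0.76% DMSO final). Lysed, then HTRF anti-pH2AX (S139) cryptate and anti-H2AX-d2 antibodies, 24 hr room temperature; 665/620 nm emission read.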

The nature of test [9]: qHTS assay to identify small molecule agonists of the hypoxia (HIF-1) signaling pathway (AID 1224846; active = well fitted activation curve with a large enough effect in the signal ratio in the repeat runs, not every such curve was filed as active; the % refers to the signal ratio; note: % is set by controls: 0 for no effect and ±100 for the full control effect). The method, boiled down:
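Hypoxia-pathway activation was scored as increased beta-lactamase from an HRE-controlled reporter in ME-180 cells; plated at 2,000 cells per well with 0.5% dialyzed FBS, they were exposed 17 hrs to compounds and then given CCF4-AM.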

Test [10] in a line: qHTS assay to identify small molecule agonists of H2AX - cell viability counter screen (AID 1224847; calls by dose curve; note: nearly all actives have a fitted effect of over 30% in size; note: potency is the fitted concentration of half-maximal effect). In outline:
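CHO-K1 wt, 1000 cells/well, o/n 37C; cpds 15 conc, 3 h 37C, 0.76% DMSO; CellTiter-Glo, 30 min RT, luminescence.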

Test [11] is described as follows: qHTS RealTime-Glo MT Cell Viability Assay in HepG2 cells - 24 hour (AID 1224867). Note: nearly all actives have a fitted effect of over 50% in size. Note: potency is the fitted concentration of half-maximal effect. The method, boiled down:
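Real-time, nonlytic viability: 600 HepG2 cells/well mixed with NanoLuc enzyme plus prosubstrate; 5 h settle, compound (DMSO) added by pintool; luminescence monitored over 40 h at 37 C.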

Test [12] can be described thus: qHTS RealTime-Glo MT Cell Viability Assay in HEK293 cells - 32 hour (AID 1224868). Note: nearly all actives have a fitted effect of over 50% in size. Note: potency is the fitted concentration of half-maximal effect. The method, boiled down:
(§1)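 Cells + reagent dispensed (600 cells/well, HEK293) → 5 h at 37 C/5% CO2 → 23 nL compound in DMSO pinned → 40 h at 37 C → luminescence read at 0, 8, 16, 24, 32, 40 h.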

Test [13] in a line: A CellTox Green Cytotoxicity Assay to monitor cytotoxicity in HEK293 cells - 0 hour (AID 1224869). Note: % is set by controls: 0 for no effect and ±100 for the full control effect; nearly all actives have a fitted effect of over 50% in size. The method, boiled down:
(§2)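 Seeding of HEK293 cells together with cytotoxicity dye preceded a 5 h incubation at 37 C/5% CO2. Test compounds in DMSO were then added and fluorescence monitored across 40 h.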

A short description of test [14]: qHTS RealTime-Glo MT Cell Viability Assay in HepG2 cells - 40 hour (AID 1224870). The method, boiled down:
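HepG2 cells (600/well) mixed with RealTime-Glo MT reagent, settled 5 h at 37 C/5% CO2 before compound addition. Nonlytic NanoLuc luminescence from viable-cell prosubstrate reduction read repeatedly during 40 h treatment at 37 C.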

Test [15] can be described thus: A CellTox Green Cytotoxicity Assay to monitor cytotoxicity in HEK293 cells - 40 hour (AID 1224871). Note: nearly all actives have a fitted effect of over 45% in size. Note: potency is the fitted concentration of half-maximal effect. The method, boiled down: as §2
The nature of test [16]: qHTS assay to identify small molecule antagonists of the estrogen related receptor signaling pathway with the pleiotropic PPARgamma coactivator (PGC) from Tox21 10K library (AID 1224841; call rule not given here; note: potency is the fitted concentration of half-maximal effect). In outline: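 Each well held 2,000 PGC/ERR cells, pre-incubated six hours (37 C, 5% CO2). Test substances in DMSO were added by pin tool and left for 18 h at 37 C before luciferase detection by One-Glo.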

Test [17] can be described thus: qHTS assay to identify small molecule agonists of the estrogen related receptor signaling pathway with the pleiotropic PPARgamma coactivator (PGC) from Tox21 10K library (AID 1224842). Note: % is set by controls: 0 for no effect and ±100 for the full control effect; nearly all actives have a fitted effect of over 15% in size. The method, boiled down: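 PGC/ERR reporter cell line, 2,000 cells per well, incubated 6 h at 37 C before 23 nL compound in DMSO was added. After 18 h at 37 C, One-Glo luminescence read following 30 min at room temperature.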

Test [18] is described as follows: qHTS assay to identify small molecule agonists of the estrogen related receptor (ERR) signaling pathway from Tox21 library (AID 1224849; calls by dose curve; note: % is set by controls: 0 for no effect and ±100 for the full control effect; nearly all actives have a fitted effect of over 15% in size). The note with it: ERR reporter cell line, ONE-Glo luciferase, 18 h. In outline: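 Six hours post-seeding at 37 C/5% CO2, ERR cells receive DMSO-solubilised compounds; after 18 h at 37 C, ONE-Glo reagent is applied and luminescence recorded.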

Test [19] in a line: qHTS RealTime-Glo MT Cell Viability Assay in HEK293 cells - 16 hour (AID 1224872). In outline: as §1
Test [20] can be described thus: qHTS assay to identify small molecule antagonists of the estrogen related receptor (ERR) signaling pathway from Tox21 library (AID 1224848). The method, boiled down:
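Luminescent reporter read-out (ONE-Glo) from NTP's ERR cell line after 18 h treatment at 37 C with DMSO-dissolved Tox21 compounds; cells pre-plated 6 h beforehand at 2,000 per well.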

Each structure is given as a SMILES string. Several values for one entry are separate records, joined by “and”; a condition that tells them apart may be missing. Equal values may be shown once. Records with an inconclusive call do not appear. The source holds several records for some structures; these can differ, active in one and inactive in another. Activity calls are given as the source filed them. Unless noted, calls come from the whole dose curve; as a rule, active = well fitted curve in the direction sought with a large enough effect in the repeat runs; inconclusive = weak or mixed curves; inactive = no such curve, though single readings can be large; an effect the other way counts as inactive or inconclusive.

Thyrotropin receptor (Homo sapiens), sequence (P16473 whole entry, looked up): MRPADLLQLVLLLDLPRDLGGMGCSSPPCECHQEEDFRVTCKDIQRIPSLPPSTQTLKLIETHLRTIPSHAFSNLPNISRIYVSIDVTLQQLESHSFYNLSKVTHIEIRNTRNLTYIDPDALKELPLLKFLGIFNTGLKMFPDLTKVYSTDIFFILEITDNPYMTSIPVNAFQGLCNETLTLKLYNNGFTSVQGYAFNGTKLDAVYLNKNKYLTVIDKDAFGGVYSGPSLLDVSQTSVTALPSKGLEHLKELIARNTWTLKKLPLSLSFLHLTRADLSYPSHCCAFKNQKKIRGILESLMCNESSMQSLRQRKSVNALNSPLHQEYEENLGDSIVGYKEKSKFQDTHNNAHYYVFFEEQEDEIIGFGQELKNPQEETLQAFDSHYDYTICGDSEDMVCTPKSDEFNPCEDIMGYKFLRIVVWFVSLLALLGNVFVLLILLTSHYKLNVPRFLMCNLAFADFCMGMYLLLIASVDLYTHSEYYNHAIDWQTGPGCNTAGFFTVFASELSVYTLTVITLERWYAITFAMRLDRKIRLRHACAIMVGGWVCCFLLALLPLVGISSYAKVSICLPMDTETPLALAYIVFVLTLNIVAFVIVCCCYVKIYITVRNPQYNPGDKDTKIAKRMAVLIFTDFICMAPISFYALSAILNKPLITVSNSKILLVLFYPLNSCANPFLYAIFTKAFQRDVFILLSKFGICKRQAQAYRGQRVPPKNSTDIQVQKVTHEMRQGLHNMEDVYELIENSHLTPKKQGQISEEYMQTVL
Nuclear receptor subfamily 1 group I member 3 (Homo sapiens), sequence (Q14994 whole entry, looked up): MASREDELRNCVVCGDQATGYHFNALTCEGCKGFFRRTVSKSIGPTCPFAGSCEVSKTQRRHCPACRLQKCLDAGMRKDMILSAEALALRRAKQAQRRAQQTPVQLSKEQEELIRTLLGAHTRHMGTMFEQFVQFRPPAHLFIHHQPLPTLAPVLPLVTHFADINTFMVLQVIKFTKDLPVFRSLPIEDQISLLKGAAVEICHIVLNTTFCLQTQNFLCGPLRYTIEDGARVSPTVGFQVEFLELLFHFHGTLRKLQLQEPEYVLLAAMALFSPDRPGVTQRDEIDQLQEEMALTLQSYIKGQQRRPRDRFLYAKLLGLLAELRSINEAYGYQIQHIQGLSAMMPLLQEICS

`O=C(Oc1ccccc1)c1ccccc1O`: the Potency entry in test [1], in test [2], in test [3], in test [4], in test [5] and in [6] was “inactive” each time. The Potency result in test [7], in test [8], in test [9], in test [10], in [11] and in [12] was “inactive” throughout. For the same compound, the Potency entry in test [13], in [14] and in test [15] was “inactive” in each case.
For the compound `NC(Cc1ccc(Cl)cc1)C(=O)O` (stereo unspecified), the figures for the viability change, negative = cytotoxic in test [1] and in [5] were 1.54% [at 0.349 µM] (inactive) and -10% [at 0.349 µM] (inactive), respectively. Further, the activity change, negative = cytotoxicity is 6.69% [at 0.349 µM] (inactive) in test [2], 0.588% [at 0.29 µM] (inactive) in test [7], -0.321% [at 0.582 µM] (inactive) in [10] and 0.0518% [at 0.29 µM] (inactive) in [11]. Moreover, the activity, negative = inhibition was -14.1% [at 0.349 µM] (inactive) in test [3] and 0.39% [at 0.349 µM] (inactive) in test [16]. In addition, the activation in test [4] is 0.949% [at 0.349 µM] (inactive); in [17], 0.108% [at 0.349 µM] (inactive); in [6], -0.308% [at 0.349 µM] (inactive). Further, the activation (H2AX phosphorylation) in test [8] was -0.212% [at 0.582 µM] (inactive). Also, the activity change, positive = activation in test [18] (at 0.349 µM (top of the series)) is -8.03% (inactive). Further, the activity change, negative = cytotoxic in test [12] was 11.7% [at 0.29 µM] (inactive); in test [14] it was 0.881% [at 0.29 µM] (inactive). The cytotoxicity increase in test [15] was -8.99% [at 0.29 µM] (inactive).
With `Cc1ccc(S(=O)(=O)Oc2ccc(N=Nc3ccc(-c4ccc(N=Nc5c(O)ccc6cc(S(=O)(=O)O)cc(S(=O)(=O)O)c56)c(C)c4)cc3C)cc2)cc1`, the Potency in [1] is 27.4 µM (active) and 20 µM (active); in test [2], 27.4 µM (active) and 31.6 µM (active); in test [5], 19.4 µM (active) and 20 µM (active); in test [16], 17.3 µM (active); in test [10], 45.2 µM (active) and 29.3 µM (active). Besides, the Potency result in [3], in test [4], in [17], in [7], in test [8] and in test [12] was “inactive” each time. In addition, the Potency result in [13], in test [15] and in test [19] was “inactive” each time. For the same compound, the activity change, positive = activation in test [18] (at 42.5 µM (top of the series)) is -13.6% (inactive); in test [18] (at 92.4 µM (top of the series)) it was -34.2% (inactive).
With `CCN(CC)C(=S)SSC(=S)N(CC)CC`, the Potency is 273 nM (active) and 157 nM (active) and 422 nM (active) in test [1]; 273 nM (active) and 249 nM (active) and 211 nM (active) in test [2]; 273 nM (active) and 78.8 nM (active) and 298 nM (active) in test [3]; 193 nM (active) and 44.3 nM (active) and 266 nM (active) in [5]; 243 nM (active) and 366 nM (active) in test [16]; 355 nM (active) and inactive in test [7]. Further, the Potency was 243 nM (active) and 55.8 nM (active) and 298 nM (active) in test [20]; 436 nM (active) and 398 nM (active) and inactive in [11]; 174 nM (active) and 89.1 nM (active) and 13.4 µM (active) in test [12]; 155 nM (active) and 5.62 µM (active) and 84.9 nM (active) in test [15]. The Potency entry in test [4], in test [17], in test [10] and in test [13] was “inactive” throughout. The activity change, positive = activation was -68.2% (inactive) in test [18] (at 42.5 µM (top of the series)); -75.7% (inactive) and -76.4% (inactive) in test [18] (at 92.4 µM (top of the series)).
Consider `CCCN[C@H]1CCc2nc(N)sc2C1`, for which the Potency result in test [1], in [2], in [3], in test [4], in [5] and in test [6] was “inactive” in each case. In addition, the Potency result in test [7], in [8], in test [9], in [10], in [11] and in test [12] was “inactive” throughout. Also, the Potency entry in test [13], in test [14], in [15] and in test [19] was “inactive” throughout.
For `O=C(OCc1ccccc1)c1ccc(O)cc1`, the Potency result in test [1], in [2], in test [3], in [4], in test [5] and in [6] was “inactive” throughout. For the same compound, the Potency result in [7], in test [8], in test [9], in test [10], in test [11] and in test [12] was “inactive” throughout. Also, the Potency entry in test [13], in test [15] and in test [19] was “inactive” throughout.
Regarding `CCCCC(CC)COC(=O)CC(C(=O)OCC(CC)CCCC)S(=O)(=O)O` (stereo unspecified), the Potency result in [1], in test [2], in test [3], in test [4], in [5] and in test [8] was “inactive” throughout. Besides, the Potency entry in test [11], in [13] and in test [14] was “inactive” each time. The Potency in test [7] was 26.5 µM (active) and 21.9 µM (active); in test [10], 86.4 µM (active) and 80 µM (active); in [15], 24.5 µM (active).
